Assay results taken from PubChem BioAssay (EPA / NIEHS).
The source holds several records for some structures; these can differ, active in one and inactive in another. The source made the active and inactive calls. The calls were made as follows: active = hit-call score of the fitted dose curve at least 0.9, where 1 is the maximum; inactive = score below 0.9.

Experiments:
[1] = biological target: Hypoxia-inducible factor 1-alpha (Homo sapiens) (UniProt Q16665); assay: ATG_HIF1a_CIS: Attagene CIS-FACTORIAL HepG2 Assay for human Hypoxia Inducible Factor 1 (HIF1A) (AID 2282951); details: HepG2 Attagene cis-factorial HIF1a reporter transcription; actives raise or lower the signal
In short: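 HepG2, transient cis-reporter library, 24 h dosing. RNA → RT (oligo dT) → PCR → 6-FAM primer extension → HpaI → CE. Bidirectional curve fit vs DMSO.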

[2] = biological target: Hepatocyte nuclear factor 6 (Homo sapiens) (UniProt Q9UBC0); assay: ATG_HNF6_CIS: Attagene CIS-FACTORIAL HepG2 Assay for human Hepatocyte Nuclear Factor 6 (HNF6) (AID 2282952); details: HepG2 Attagene cis-factorial HNF6 reporter transcription; actives raise or lower the signal
In short: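 HepG2, transient MRTU transfection (cis promoters); 24 h chemical exposure; total RNA → oligo(dT) RT → PCR → 6-FAM labelling → HpaI cut → CE; bidirectional fit vs DMSO.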

[3] = biological target: Heat shock factor protein 1 (Homo sapiens) (UniProt Q00613); assay: ATG_HSE_CIS: Attagene CIS-FACTORIAL HepG2 Assay for human Heat Shock Transcription Factor 1 (HSE) (AID 2282953); details: HepG2 HSE cis-reporter, Attagene RNA transcription; actives raise or lower the signal
In short: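 HepG2, transient MRTU transfection, cis-promoter reporters (endogenous TF activity). 24 h compound. RNA → oligo(dT) RT → PCR → 6-FAM primer extension → HpaI cut → CE. Bidirectional fit vs DMSO.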

[4] = ATG_MRE_CIS: Attagene CIS-FACTORIAL HepG2 Assay for human Metal Responsive Element (MRE) (AID 2282954); details: HepG2 MRE cis-reporter transcription, Attagene multiplex; actives raise or lower the signal
In short: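 Fluorescent reporter fragments separated by capillary electrophoresis give mRNA induction for the MRE unit after 24 h treatment of transfected HepG2 cells. Endogenous transcription-factor activity is read; DMSO serves as negative control and baseline.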

[5] = ATG_PBREM_CIS: Attagene CIS-FACTORIAL HepG2 Assay for human Phenobarbital-responsive Enhancer Module (PBREM) (AID 2282955); details: HepG2 PBREM cis-reporter, Attagene multiplexed transcription; actives raise or lower the signal
In short: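 HepG2, transient MRTU transfection, 24 h dosing; RNA → oligo(dT) RT → PCR → 6-FAM extension → HpaI → CE. Bidirectional fit vs DMSO.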

[6] = biological target: Paired box protein Pax-6 (Homo sapiens) (UniProt P26367); assay: ATG_Pax6_CIS: Attagene CIS-FACTORIAL HepG2 Assay for human Paired Box 6 (PAX6) (AID 2282956); details: HepG2 CIS-FACTORIAL PAX6 reporter transcription, RNA readout; actives raise or lower the signal
In short: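 HepG2 cells transiently transfected with multiplexed cis-promoter reporter units (endogenous TF activity) were dosed for 24 h. Reporter mRNA was quantified by RT-PCR, 6-FAM labeling, HpaI digestion and capillary electrophoresis; bidirectional fitting versus DMSO baseline.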

[7] = ATG_PXRE_CIS: Attagene CIS-FACTORIAL HepG2 Assay for human Pregnane X Receptor Element (PXRE) (AID 2282957); details: HepG2 Attagene CIS-FACTORIAL PXRE reporter, mRNA; actives raise or lower the signal
In short: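 Transfect HepG2 with MRTUs (cis promoter elements); dose chemical, incubate 24 h; isolate RNA, RT with oligo(dT), PCR, 6-FAM label, HpaI cut, CE. Gain/loss fit vs DMSO.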

[8] = ATG_PPRE_CIS: Attagene CIS-FACTORIAL HepG2 Assay for human Peroxisome Proliferator-activated Response Element (PPRE) (AID 2282958); details: HepG2 PPRE cis-element reporter, Attagene transcription factor profiling; actives raise or lower the signal
In short: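 Transcript-level reporter induction in transfected HepG2 cells after 24 h chemical exposure, quantified by fluorescence from RT-PCR products separated by capillary electrophoresis.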

[9] = ATG_RORE_CIS: Attagene CIS-FACTORIAL HepG2 Assay for human RAR-related Orphan Receptor Element (RORE) (AID 2282959); details: HepG2 Attagene cis-factorial RORE reporter, mRNA; actives raise or lower the signal
In short: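 Multiplexed reporter assay measuring mRNA induction from a cis promoter element in transiently transfected HepG2 cells after 24 h treatment. Detection via RT-PCR and capillary electrophoresis fluorescence; DMSO serves as baseline.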

[10] = ATG_Sox_CIS: Attagene CIS-FACTORIAL HepG2 Assay for human SRY-box transcription factor (SOX) (AID 2282960); details: HepG2 Attagene cis-factorial SOX reporter, mRNA; actives raise or lower the signal
In short: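 Cells were transfected with reporter constructs under cis-regulatory promoters, then exposed to chemicals for 24 h. Reporter transcripts were quantified by fluorescence after RT-PCR and capillary electrophoresis; activity was fitted in both directions against DMSO.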

Measured: AC50

Chain of Paired box protein Pax-6 (Homo sapiens) (P26367 whole entry, looked up): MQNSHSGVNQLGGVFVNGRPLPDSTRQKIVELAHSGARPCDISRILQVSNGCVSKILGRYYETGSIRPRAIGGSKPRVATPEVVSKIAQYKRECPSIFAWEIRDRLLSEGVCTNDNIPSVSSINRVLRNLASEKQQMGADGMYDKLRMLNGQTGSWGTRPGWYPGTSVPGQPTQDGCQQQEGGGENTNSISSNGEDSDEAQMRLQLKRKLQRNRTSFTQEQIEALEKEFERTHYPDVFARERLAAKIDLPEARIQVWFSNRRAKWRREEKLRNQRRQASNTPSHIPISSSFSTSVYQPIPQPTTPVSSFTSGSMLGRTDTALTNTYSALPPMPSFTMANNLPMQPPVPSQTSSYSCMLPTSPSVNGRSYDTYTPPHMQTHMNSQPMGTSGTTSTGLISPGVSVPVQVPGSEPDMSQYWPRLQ
Chain of Heat shock factor protein 1 (Homo sapiens) (Q00613 whole entry, looked up): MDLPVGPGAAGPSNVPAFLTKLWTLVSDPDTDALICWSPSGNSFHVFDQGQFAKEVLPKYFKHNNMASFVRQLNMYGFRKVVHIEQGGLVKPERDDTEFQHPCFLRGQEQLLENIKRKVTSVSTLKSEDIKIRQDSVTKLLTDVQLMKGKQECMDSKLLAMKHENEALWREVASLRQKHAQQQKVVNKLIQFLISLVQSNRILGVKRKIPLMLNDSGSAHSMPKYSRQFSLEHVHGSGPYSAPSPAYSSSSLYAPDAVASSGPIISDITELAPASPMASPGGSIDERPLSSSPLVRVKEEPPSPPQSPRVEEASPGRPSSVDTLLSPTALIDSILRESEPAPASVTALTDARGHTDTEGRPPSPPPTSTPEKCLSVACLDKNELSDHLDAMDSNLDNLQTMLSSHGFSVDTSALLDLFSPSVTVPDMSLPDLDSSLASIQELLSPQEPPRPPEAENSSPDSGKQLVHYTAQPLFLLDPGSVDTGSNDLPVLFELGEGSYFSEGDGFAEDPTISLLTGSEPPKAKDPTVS
Chain of Hypoxia-inducible factor 1-alpha (Homo sapiens) (Q16665 whole entry, looked up): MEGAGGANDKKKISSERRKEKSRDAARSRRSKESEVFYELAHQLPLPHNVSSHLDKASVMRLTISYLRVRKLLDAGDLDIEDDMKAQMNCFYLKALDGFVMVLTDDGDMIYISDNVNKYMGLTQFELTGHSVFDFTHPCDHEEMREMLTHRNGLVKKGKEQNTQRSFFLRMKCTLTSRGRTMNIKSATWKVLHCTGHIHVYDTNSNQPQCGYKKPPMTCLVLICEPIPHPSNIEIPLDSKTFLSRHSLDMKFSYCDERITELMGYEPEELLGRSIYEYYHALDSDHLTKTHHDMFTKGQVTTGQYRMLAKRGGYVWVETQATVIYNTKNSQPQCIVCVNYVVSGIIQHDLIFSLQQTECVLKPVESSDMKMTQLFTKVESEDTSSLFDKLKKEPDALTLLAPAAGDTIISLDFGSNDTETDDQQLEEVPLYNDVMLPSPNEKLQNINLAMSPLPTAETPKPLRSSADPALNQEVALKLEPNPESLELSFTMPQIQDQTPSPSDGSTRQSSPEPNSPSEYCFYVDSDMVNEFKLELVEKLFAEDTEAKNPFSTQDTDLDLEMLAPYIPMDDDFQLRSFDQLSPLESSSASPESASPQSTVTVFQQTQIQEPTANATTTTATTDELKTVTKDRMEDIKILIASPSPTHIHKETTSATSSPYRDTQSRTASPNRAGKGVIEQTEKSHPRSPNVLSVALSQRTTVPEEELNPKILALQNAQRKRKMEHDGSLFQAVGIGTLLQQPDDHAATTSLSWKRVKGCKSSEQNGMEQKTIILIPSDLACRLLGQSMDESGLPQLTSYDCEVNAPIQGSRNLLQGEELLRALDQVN
Chain of Hepatocyte nuclear factor 6 (Homo sapiens) (Q9UBC0 whole entry, looked up): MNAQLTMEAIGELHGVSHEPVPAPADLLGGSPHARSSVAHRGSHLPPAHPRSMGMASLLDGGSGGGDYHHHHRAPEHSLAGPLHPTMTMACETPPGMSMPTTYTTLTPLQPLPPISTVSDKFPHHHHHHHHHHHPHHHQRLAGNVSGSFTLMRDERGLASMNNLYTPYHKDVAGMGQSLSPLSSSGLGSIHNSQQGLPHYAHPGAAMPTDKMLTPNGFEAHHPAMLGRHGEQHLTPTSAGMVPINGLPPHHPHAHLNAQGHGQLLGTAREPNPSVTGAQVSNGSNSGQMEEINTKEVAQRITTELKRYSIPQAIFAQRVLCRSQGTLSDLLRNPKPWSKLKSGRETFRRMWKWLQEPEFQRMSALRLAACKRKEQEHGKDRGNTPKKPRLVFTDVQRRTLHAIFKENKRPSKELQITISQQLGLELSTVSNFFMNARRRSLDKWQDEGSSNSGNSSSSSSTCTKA

Fc1cccc(Cl)c1CCl
active: [3] 159 µM | [6] 73.9 µM | [10] 100 µM
inactive: all other assays above

FC(F)OCC(F)(F)C(F)(F)F
inactive: all assays above

N#Cc1ccc(Cl)cc1
active: [7] 54.6 µM
inactive: all other assays above

O=C(O)C1(c2ccc3c(c2)OC[C@H](Cc2ccc(-c4ccccc4)cc2)[C@H]3O)CCCC1
active: [4] 2.85 µM
not listed: [9]
inactive: all other assays above

Cl[C@H]1OCCO[C@@H]1Cl
active: [1] 49.6 µM
inactive: all other assays above

CC(C)(C#N)N=NC(C)(C)C#N
active: [7] 79.6 µM
not listed: [9]
inactive: all other assays above

CN(C)c1ccc(N=O)cc1
active: [3] 25.4 µM
inactive: all other assays above

Clc1cccc(Cl)c1Cl
inactive: all assays above

O=S1(=O)OC(c2cc(Br)c(O)c(Br)c2)(c2cc(Br)c(O)c(Br)c2)c2ccccc21
active: [7] 24.5 µM | [8] 57.4 µM | [9] 93 µM
inactive: all other assays above

OC[C@@H](O)[C@H]1O[C@@H]2O[C@H](C(Cl)(Cl)Cl)O[C@@H]2[C@H]1O
inactive: all assays above

COc1ccccc1N
active: [7] 59.1 µM
inactive: [1] | [2] | [3] | [4] | [6] | [7] | [9]

O=C(NC(=O)c1c(F)cccc1F)Nc1cc(Cl)c(F)c(Cl)c1F
active: [7] 20.2 µM
not listed: [9]
inactive: all other assays above

COc1ccc([N+](=O)[O-])cc1O
not listed: [5] | [10]
inactive: all other assays above

CC(C)(C1CCC(O)CC1)C1CCC(O)CC1 (stereo not drawn)
active: [7] 35.3 µM
not listed: [8] | [10]
inactive: all other assays above

O=C(Cc1ccccc1)OCCc1ccccc1
not listed: [5] | [9] | [10]
inactive: all other assays above

O=C1c2ccccc2C(=O)C1C(=O)C(c1ccccc1)c1ccc(Cl)cc1 (stereo not drawn)
inactive: [1]
active: [2] 61.5 µM | [3] 62.8 µM | [4] 17.8 µM | [5] 9.73 µM | [6] 8.23 µM | [7] 1.51 µM | [8] 3.53 µM | [10] 7.35 µM

O=S1OC[C@@H]2[C@H](CO1)[C@]1(Cl)C(Cl)=C(Cl)[C@@]2(Cl)C1(Cl)Cl (stereo partly drawn)
active: [4] 66.4 µM | [5] 26.4 µM | [7] 2.34 µM
not listed: [8]
inactive: all other assays above

O=NN1CCCCCCC1
active: [7] 47.4 µM
not listed: [8] | [9]
inactive: all other assays above

CCOC(=O)C(SP(=S)(OC)OC)c1ccccc1 (stereo not drawn)
active: [4] 37.3 µM | [7] 1.77 µM
not listed: [8]
inactive: all other assays above

CCOP(=S)(OCC)Oc1ccc(Cl)cc1Cl
active: [7] 3.82 µM
not listed: [9]
inactive: all other assays above

CCCCOP(=O)(CCCC)OCCCC
active: [7] 6.97 µM
not listed: [9]
inactive: all other assays above

C=C(C)C(=O)OCCCCOC(=O)C(=C)C
not listed: [9]
inactive: all other assays above

Cc1cc(C(C)(C)c2ccc(O)c(C)c2)ccc1O
inactive: [8]
active: [1] 30.3 µM | [2] 93.9 µM | [3] 39.5 µM | [4] 50.6 µM | [5] 18.1 µM | [6] 50 µM | [7] 1.7 µM | [10] 50 µM

C1CN2CCN1CC2
active: [1] 50.5 µM
not listed: [8]
inactive: all other assays above
